Shown are actives, neighbours in structure and some others; about 10% of the full set was active somewhere.
SARS PLpro yeast: qHTS of Yeast-based Assay for SARS-CoV PLP. S. cerevisiae expressing SARS-CoV PLpro, growth rescue. AID 485353, 2010. actives 0.19% (n = 330,000). Potency, µM (highest dose often 32.9 µM), usual class: activators; calls by dose curve; note: nearly all actives have a fitted effect of over 55% in size
Pf growth 96h: Primary qHTS for delayed death inhibitors of the malarial parasite plastid, 96 hour incubation; Potency, µM (doses to about 28.7 µM), actives largely listed as inhibitors; AID 504834, 2011; actives 6.9% (n = 320,000); P. falciparum luciferase reporter growth, 96 h
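Infected RBCs, 2% Hct / 0.05% parasitemia final; luciferase-reporter P. falciparum; cpd 96 h, 37 C, 5% CO2; luciferase detection reagent; luminescence.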
Pf growth 48h: Primary qHTS for delayed death inhibitors of the malarial parasite plastid, 48 hour incubation; Potency, µM (highest dose often 28.7 µM), usual class: inhibitors; P. falciparum luciferase growth in erythrocytes, 48 h; actives 5.9% (n = 310,000)
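Erythrocytes infected with P. falciparum carrying an integrated firefly luciferase reporter (2% hematocrit, 0.1% parasitemia final) were exposed to compounds in RPMI 1640 with 0.5% Albumax at 37 C, 5% CO2. Growth inhibition was scored as reduced luminescence.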
NS1 function inh: qHTS Assay for Inhibitors of Influenza NS1 Protein Function; Potency, µM (doses to about 46.1 µM); actives 0.4% (n = 270,000); AID 2326, 2010; calls by dose curve; note: actives are rising curves; nearly all actives have a fitted effect of over 50% in size
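Growth recovery, yeast-based: influenza A NS1 expressed in S. cerevisiae causes slow growth, and suppressors are detected by OD600. The parent strain without NS1 is used as positive control.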
Each line names hits and unclear results; the compound was inactive in the other large screens. Unless noted, calls come from the whole dose curve; as a rule, active = well fitted inhibition curve with a large enough effect; inconclusive = small, poorly fitted or top-dose-only effect, or another doubt; inactive = no such curve, though single readings can be large or run the other way.

Cc1ccc(CSCCNC(=O)c2ccc(C)cc2)cc1	Pf growth 48h 13µM
CCN1C(=O)[C@@H]2[C@H](C1=O)[C@@H]1C[C@H]3C(=O)N(CC)C(=O)[C@H]3[C@@H]3C1=C(C(=O)N1C(=O)OC(=NCC4CC4)[C@]31C)[C@@H]2C	none
CCOC(=O)CN(C(=O)CSc1nnc2c(n1)[nH]c1ccccc12)c1ccccc1	Pf growth 96h inconclusive, Pf growth 48h 7.38µM
CNC(=S)NCc1ccc2[nH]c3c(c2c1)CCCC3	none
COc1ccc(N(CC(=O)NCCSCc2ccco2)S(=O)(=O)c2ccccc2)cc1OC	Pf growth 96h 12µM
CCCN[C@@H](C)C(=O)Nc1ccccc1C	none (no result: SARS PLpro yeast, NS1 function inh)
O=C(O)C(Cc1ccc(O)cc1)N1C(=O)c2ccccc2C1=O (configuration not stated)	none (no result: Pf growth 48h)
COc1ccc(-c2cn3nc(SCC(=O)NC4CCCCC4)ccc3n2)cc1	Pf growth 96h inconclusive
COc1cccc(CC2(CO)CCN(Cc3cnc(N4CCOCC4)s3)CC2)c1	none
CCOC(=O)C1=C(C)NC(C)=C(C(=O)OCC)C1c1ccccc1C=CC(=O)OC(C)(C)C	Pf growth 96h 8.49µM, Pf growth 48h 13.5µM (no result: SARS PLpro yeast, NS1 function inh)
COc1ccc(NC(=O)CN(C)C(=O)c2cc(-c3ccc(OC)cc3)nc3ccccc23)cc1	Pf growth 96h inconclusive, Pf growth 48h 9.3µM (no result: NS1 function inh)
Cc1ccccc1NC(=O)NCCCN1CCCC1	Pf growth 96h 2.3µM (no result: Pf growth 48h)
CC(C)(C)C(=O)N1CCN(c2ncnc3scc(-c4ccccc4)c23)CC1	Pf growth 96h 13µM (no result: Pf growth 48h)
Cc1cccc(C)c1NC(=O)CN(C)C(=O)CN1C(=O)NC2(CCCC2)C1=O	none (no result: NS1 function inh)
C[C@H]1CN=C(N(C)C)N1CCC1CCCC1	Pf growth 96h inconclusive, Pf growth 48h inconclusive (no result: NS1 function inh)
O=C(/C=C/c1ccccc1)c1ccc(NC2=NCCCS2)cc1	none
CCN(c1cc(C)cc(C)c1)S(=O)(=O)c1nnc(NC(=O)c2ccco2)s1	Pf growth 96h 12µM
COc1ccc(OC)c(NC(=O)CCN2CC(C)OC(C)C2)c1 (configuration not stated)	Pf growth 96h 1.9µM
O=c1c(-c2n[nH]c(=S)o2)cccn1Cc1ccccc1	Pf growth 96h inconclusive
CCCCC(CC)C(=O)Nc1cc(C(=O)NCc2ccc(C)cc2)ccc1N1CCC2(CC1)CC(c1cccc(Br)c1)=NO2 (configuration not stated)	Pf growth 96h 2.1µM, Pf growth 48h 2.3µM (no result: NS1 function inh)
COc1ccccc1-c1sc2cc3c(cc2c1C#CC1(O)CCCCC1)OCO3	Pf growth 96h 4.7µM, Pf growth 48h inconclusive (no result: NS1 function inh)
O=C(CCc1ccccc1)NC(NC(=S)Nc1ccc(Cl)cc1)C(Cl)(Cl)Cl (configuration not stated)	Pf growth 96h inconclusive (no result: Pf growth 48h)
C[C@@]12CC(=O)NC1N(C(=O)c1cccc(C(F)(F)F)c1)C(c1ccccc1O)C2 (some centres not stated)	none (no result: Pf growth 96h)
CCOC(=O)C1(Cc2ccccc2)CCCN(S(=O)(=O)N(C)C)C1 (configuration not stated)	Pf growth 96h inconclusive
Cc1c(C(=O)NCCC2=CCCCC2)oc2ccc(S(=O)(=O)N3CCOCC3)cc12	Pf growth 48h 11.7µM
O=C(NCc1cccs1)C1CC(=O)N(Cc2ccccc2)C1 (configuration not stated)	none (no result: Pf growth 96h, Pf growth 48h, NS1 function inh)
COc1ccc(/C=C/C(=O)N2CCN(c3ccccn3)CC2)cc1OC	Pf growth 96h 11.7µM
CN1CCN(CC(O)COc2ccc(Cl)cc2)CC1 (configuration not stated)	none (no result: Pf growth 48h)
O=C(O)CC1NC(=O)N(C2CCCCC2)C1=O (configuration not stated)	Pf growth 96h 11.7µM (no result: NS1 function inh)
Cn1c2ccccc2c(=O)c2ccc(C#Cc3ccc(N)cc3)cc21	Pf growth 96h 9.3µM
Cc1cc(Nc2ccccc2)nc(NCc2ccccc2)n1	Pf growth 96h inconclusive, Pf growth 48h 0.586µM
O=C(CSc1cccc[n+]1[O-])N1CCCCCC1	none (no result: NS1 function inh)
CCNC(=O)[C@@H]1CCCN1C(=O)[C@H](CCCN=C(N)N)NC(=O)[C@H](CC(C)C)NC(=O)[C@@H](Cc1c[nH]c2ccccc12)NC(=O)[C@H](Cc1ccc(O)cc1)NC(=O)[C@H](CO)NC(=O)[C@H](Cc1c[nH]c2ccccc12)NC(=O)[C@H](Cc1cnc[nH]1)NC(=O)[C@@H]1CCC(=O)N1	Pf growth 96h 1.5µM, Pf growth 48h 1.3µM (no result: SARS PLpro yeast, NS1 function inh)
COc1ccc(-c2noc(CCC(=O)N3CCN(c4ccc(Cl)cc4)CC3)n2)cc1	none (no result: Pf growth 96h, Pf growth 48h, NS1 function inh)
COc1ccc(NC(=O)CN(C)C(=O)c2cc(-c3ccncc3)nc3ccccc23)cc1	Pf growth 96h inconclusive, Pf growth 48h inconclusive
CCC1CCCCN1CCCNC(=O)c1nn(C)c2c1CS(=O)(=O)c1ccccc1-2 (configuration not stated)	none
Cc1ccc(-c2csc3ncnc(N4CCN(c5ccccc5O)CC4)c23)cc1	Pf growth 96h 10µM, Pf growth 48h 9.3µM
c1ccc(C(c2ccccc2)N2CCN(c3nc4ccccc4n4cnnc34)CC2)cc1	Pf growth 96h 1.7µM, Pf growth 48h 1.9µM
O=C(Cn1nc(-c2ccccc2)ccc1=O)NCc1ccc2c(c1)OCO2	Pf growth 96h 1.3µM
NC(=O)c1c(NC(=O)CN2CCN(S(=O)(=O)c3ccccc3)CC2)sc2c1CCC2	Pf growth 48h inconclusive (no result: NS1 function inh)
CC(=O)NC1(c2ccccc2)CCN(Cc2nnnn2C(C)(C)C)CC1	Pf growth 96h 12µM
Cc1ccc(NC(=S)Nc2ccc3cn[nH]c3c2)c(C)c1	none (no result: NS1 function inh)
O=C(Nc1ccc(CN2CCCCC2)cc1)c1cc(Br)ccc1Cl	Pf growth 96h inconclusive, Pf growth 48h 11.7µM
Cc1ccc(C(=O)NCc2ccco2)cc1S(=O)(=O)N1CCOCC1	Pf growth 48h inconclusive
N#Cc1cccc(Nc2c3c(nc4ccccc24)CCC3)c1	Pf growth 48h inconclusive
COc1ccc(N2CSC3=C(C#N)C(c4cc(OC)ccc4OC)CC(=O)N3C2)c(OC)c1 (configuration not stated)	Pf growth 96h 13µM (no result: Pf growth 48h)
Cc1cc(C)n2nc(C(=O)N/N=C/c3ccccc3Cl)nc2n1	none
COc1ccc(C2CC(=O)c3c(C)nc(N4CCN(Cc5ccccc5)CC4)nc3C2)cc1OC (configuration not stated)	Pf growth 96h 10µM, Pf growth 48h 8.3µM
O=C1c2ccncc2C(=O)N1CO	Pf growth 96h 10µM
CCCCNC(=O)CC1N=C2c3ccccc3N=C(SCC(=O)Nc3ccccc3OC)N2C1=O (configuration not stated)	Pf growth 48h 10.4µM
CCCn1c(CC)nc([N+](=O)[O-])c1Sc1ccc(F)cc1	Pf growth 96h inconclusive, Pf growth 48h inconclusive
